Source: PubChem BioAssay (Sanford-Burnham Center for Chemical Genomics)
CYP2C9 inh – blockers of cytochrome P450 2C9 activity – biochemical, luminescence, ADME assay, primary screen; actives 20% (n = 96,000); inhibition, % at 5 µM; CYP2C9 Supersomes, luciferin-H conversion; P11712; AID 777, 2007;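 active = blocking of liver enzyme CYP2C9 beyond about 50% at 5 µM, limit read from the data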
CYP2C9 act – human CYP2C9 activators, primary screen, biochemical, luminescence | Cytochrome P450 2C9 (Homo sapiens), P11712 | recombinant CYP2C9, luciferin-H conversion; hits give high values; factor 1 = untreated enzyme, 0 = blocked | activation factor at 5 µM | actives 1.4% (n = 96,000) | AID 1024, 2008;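 active = activation factor of 2 or more for CYP2C9 at a 5 µM dose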;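 note: 0 = sulfaphenazole-blocked wells and 1 = vehicle-only wells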
CYP2C19 act – human CYP2C19 activators, primary screen, biochemical, luminescence; recombinant CYP2C19, luciferin-H EGE luminescence; hits give high values; 0 = fully inhibited enzyme, 1 = untreated enzyme; activation factor at 5 µM; 96,000 tested, under 10 active;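 active = activation factor of at least 2 at 5 µM in the primary screen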;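 note: 0 = wells with 2.5 mM tranylcypromine and 1 = vehicle-only wells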
Target sequence (P33261 whole entry, looked up): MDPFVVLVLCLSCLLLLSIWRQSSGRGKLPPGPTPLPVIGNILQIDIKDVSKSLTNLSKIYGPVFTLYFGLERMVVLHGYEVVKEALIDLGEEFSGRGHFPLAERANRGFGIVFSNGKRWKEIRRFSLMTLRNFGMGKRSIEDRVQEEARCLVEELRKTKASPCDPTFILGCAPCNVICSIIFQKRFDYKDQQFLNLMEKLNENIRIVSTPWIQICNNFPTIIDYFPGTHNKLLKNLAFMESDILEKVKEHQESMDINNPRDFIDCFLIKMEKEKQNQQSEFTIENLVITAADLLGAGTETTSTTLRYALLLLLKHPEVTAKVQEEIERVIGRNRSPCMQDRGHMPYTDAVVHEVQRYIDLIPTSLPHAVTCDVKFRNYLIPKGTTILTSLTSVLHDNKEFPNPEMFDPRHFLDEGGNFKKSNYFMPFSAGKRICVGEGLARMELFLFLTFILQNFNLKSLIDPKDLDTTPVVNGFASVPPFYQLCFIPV
CYP2C19 inhib – blockers of cytochrome P450 2C19 activity – biochemical, luminescence, ADME assay, primary screen; CYP2C19 Supersomes, luciferin-H EGE luminescence, 30 min; AID 778, 2007; P33261; inhibition, % at 5 µM; actives 21% (n = 96,000);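 active = CYP2C19 inhibition above a set limit at 5 µM in the primary screen, cut at about 50% in these data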;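 note: plate controls were negative control wells for no effect and 2.5 mM tranylcypromine positive control for full effect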
Numbers without * were called inactive. Only some compounds are listed: those with a hit (about 31% of all), similar ones and a draw of the others.

SMILES | CYP2C9 inh | CYP2C9 act | CYP2C19 act | CYP2C19 inhib
COC(=O)/C=C1/S/C(=N/NC(=O)c2ccccc2C)NC1=O | 78* | 0.2 | 0.9 | 6
Cc1nn(C(C)C(=O)NCc2ccccc2)c(C)c1[N+](=O)[O-] (configuration not stated) | 8 | 0.9 | 0.9 | 14
Cc1cc(NC(=O)c2cnn3cccnc23)nn1CC(=O)Nc1cccnc1 | 7 | 0.9 | 1 | 0
Cc1ccc(CNC(=O)CCOc2ccc(C(C)(C)C)cc2)cc1 | 24 | 0.8 | 0.7 | 26
CCn1c(SCC(=O)N2CC(=O)Nc3ccccc32)nnc1-c1ccoc1C | 11 | 0.9 | 0.9 | 15
COc1cc(C(=O)N[C@H](C(=O)NC2CCCCCC2)C(C)C)cc(OC)c1OC | 25 | 0.7 | 0.9 | 11
CS/C(=N\S(=O)(=O)c1cccs1)NC(=O)CSc1nc2ccccc2s1 | 100* | 0 | 0.2 | 80*
COC(=O)c1ccccc1NC(=O)Cn1cnc2cc(C)c(C)cc21 | 16 | 0.8 | 0.6 | 42
CCc1c(O)nc(SCC(=O)Nc2ccccc2OC)[nH]c1=O | 38 | 0.6 | 0.7 | 28
Cc1ccc(CCN2C(=O)CCC2(C)C(=O)NCc2cccnc2)cc1 (configuration not stated) | 18 | 0.8 | 0.9 | 11
Cc1ccc(S(=O)(=O)CCC(=O)c2ccc(O)cc2O)cc1 | -91 | 1.9 | 0.3 | 70*
O=C(O)CCC(=O)OCC1CCCO1 (configuration not stated) | 3 | 1 | 1 | 0
NC(=O)c1oc2ccccc2c1NC(=O)CCc1ccccc1 | -124 | 2.2* | 0.2 | 82*
COC(=O)/C(=C/c1c[nH]c2ccccc12)[N+](=O)[O-] | -16 | 1.2 | 1 | -3
NC(=O)Cn1c(=O)n(CCCC(=O)NC2CCN(Cc3ccccc3)CC2)c(=O)c2ccccc21 | 17 | 0.8 | 0.9 | 7
C=CCOC(=O)C1=C(C)Nc2ncnn2C1c1cc(Br)ccc1F (configuration not stated) | 46 | 0.5 | 0.8 | 21
C=CCn1c2ccccc2c2nnc(SC(CC)C(=O)Nc3sc4c(c3C#N)CCCC4)nc21 (configuration not stated) | 73* | 0.3 | 0.5 | 53*
Cc1onc(-c2c(Cl)cccc2Cl)c1C(=O)N1CCc2ccccc2C1 | 73* | 0.3 | 0.2 | 77*
CCOC(=O)C1=C(C)N(C)C(C)=C(C(=O)OCC)C1c1ccncc1 | 100* | 0 | 0 | 97*
CC(C)(C)OC(=O)N1CCC(C(N)=O)CC1 | 4 | 1 | 1 | 2
C/C(=N/Oc1nc(C)cc(C)n1)c1ccc(Br)cc1 | 34 | 0.7 | 0.5 | 53*
COc1ccccc1S(=O)(=O)Cc1ccc(C(=O)NCCN2CCCCCC2)o1 | -7 | 1.1 | 1.2 | -17
COc1cc(Cl)ccc1S(=O)(=O)n1nc(C)cc1C | 15 | 0.8 | 0.3 | 75*
CCN(Cc1ccccc1)C(=O)CSc1nc(C)cc(C)c1C#N | -60 | 1.6 | 0.4 | 62*
COC(=O)c1ccsc1NC(=O)C1COc2ccccc2O1 (configuration not stated) | 23 | 0.8 | 0.7 | 31
SMILES | CYP2C9 inh | CYP2C9 act | CYP2C19 act | CYP2C19 inhib
CCN(CC)S(=O)(=O)c1ccc(OCC(=O)NCc2ccccc2)cc1 | 67* | 0.3 | 1 | -3
CN(C)c1ccc(-c2ccccc2)nn1 | 19 | 0.8 | 0.4 | 58*
CCN(C1CCCCC1)S(=O)(=O)c1ccc(C(=O)O)cc1 | -1 | 1 | 0.9 | 7
CCOC(=O)N1CCN(C(=O)c2ccc(Cl)c(S(=O)(=O)Nc3ccccc3)c2)CC1 | 80* | 0.2 | 0.7 | 35
Cc1ccccc1NS(=O)(=O)c1cc(C(=O)NCCC2=CCCCC2)ccc1Cl | 49 | 0.5 | 0.8 | 24
O=C(CN1CCc2ccccc2C1)NCc1ccco1 | 35 | 0.6 | 0.1 | 93*
CCOC(=O)c1cnc2nc(COc3ccccc3)[nH]n2c1=O | 26 | 0.7 | 0.9 | 6
CN1C(=O)C(O)(CC(=O)c2ccccn2)c2cc(Br)ccc21 (configuration not stated) | 6 | 0.9 | 0.3 | 67*
Cc1cccc2sc(NC(=O)Cn3cccc3)nc12 | 56* | 0.4 | 0.5 | 49
Cc1ccc2c(c1)N(Cc1ccncc1)C(=O)C(C)O2 (configuration not stated) | 89* | 0.1 | 0.2 | 81*
CCOc1ccccc1NC(=O)CCC(=O)Nc1ccccc1OCC | -166 | 2.7* | 0.5 | 47
CN(C)CCN1C(=O)c2oc3ccccc3c(=O)c2C1c1ccccc1 (configuration not stated) | 1 | 1 | 0.9 | 7
